Hits are enriched below; roughly 2.8% of the tested compounds scored in any of these assays.
Pol beta inh: DNA polymerase beta (human) inhibition. P06746. Pol beta primer extension/strand displacement, fluorescence kinetic. Potency, µM (doses to about 114 µM), hits mostly inhibitors. 340,000 tested, 1.3% active. AID 485314
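Preincubation: enzyme (10 nM) with compound, 15 min, RT. Reaction: substrate added to 50 nM final. Reads: 0 and 10 min. Analysis: normalized, Hill fit.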
Pol iota inh: blocks human DNA polymerase iota activity; Q9UNA4; Pol iota fluorescent replication assay, 10 min; Potency, µM (doses to about 115 µM), most hits filed as inhibitors; 390,000 tested, 1% active; AID 588590
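Pol iota at 10 nM preincubated 15 min with compounds at room temperature; reaction started with fluorescent substrate, 50 nM final. Fluorescence read kinetically at 0 and 10 min; buffer-only wells as negative control.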
Pol kappa inh-1: inhibitors of human DNA polymerase kappa; AID 588579; 400,000 tested, 0.53% active; Q9UBT6; Potency, µM (top dose mostly 107 µM), hits mostly inhibitors; purified Pol kappa, fluorescent DNA synthesis assay, 10 min
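10 nM Pol kappa was preincubated with compounds for 15 min at room temperature. Reaction started with 50 nM (final) substrate. Fluorescence read kinetically at 0 and 10 min.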
PI5P4K alpha inh: PI5P4K alpha (human) kinase inhibition; PI5P4Kalpha enzyme, ADP-Glo luminescence, 60 min; hits give low values; max response, %; 330,000 tested, 1.2% active; P48426; active means max response of -50% or lower; inconclusive means between -30% and -50%; inactive means -30% or higher; further: value at the top dose of about 77 µM
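Single end-point luminescence (ADP-Glo) quantified ADP from PI5P4Kalpha turnover; ATP 5 microM final, 1 h at RT, 0.1% CHAPS and 0.28 mM EGTA in HEPES pH 7.4.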
FEN1 inh: human FEN1 inhibition | P39748 | Recombinant FEN1 flap cleavage, fluorescence, 15 min | Potency, µM (titrated, usually from 114 µM), usual class: inhibitors | 390,000 tested, 0.35% active | AID 588795; further: nearly all actives have a fitted effect of over 65% in size
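FEN1 at 10 nM, compound pretreatment for 15 min (room temperature), 50 nM final substrate to initiate; endpoint reads at 0 and 15 min; DMSO-only plates used as vehicle background.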
Pol eta inh-1: blocks human DNA polymerase eta activity. Q9Y253. recombinant Pol eta, fluorescent DNA replication assay. Potency, µM (top dose mostly 114 µM), actives largely listed as inhibitors. 390,000 tested, 1.2% active. AID 588591
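Pol eta (10 nM) was preincubated with compounds for 15 min at room temperature, after which fluorescent replication substrate (50 nM final) was added to start the reaction. Fluorescence was read kinetically at 0 and 10 min.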
PGK validate: TbPGK inhibition, hit validation; shares compounds with Pol kappa inh-1; TbPGK coupled GAPDH assay, Kinase-Glo luminescence; Potency, µM (highest dose often 57.5 µM), most hits filed as inhibitors; 500 tested, 79% active; AID 686980; further: nearly all actives have a fitted effect of over 65% in size
Target sequence (P07378 whole entry, looked up): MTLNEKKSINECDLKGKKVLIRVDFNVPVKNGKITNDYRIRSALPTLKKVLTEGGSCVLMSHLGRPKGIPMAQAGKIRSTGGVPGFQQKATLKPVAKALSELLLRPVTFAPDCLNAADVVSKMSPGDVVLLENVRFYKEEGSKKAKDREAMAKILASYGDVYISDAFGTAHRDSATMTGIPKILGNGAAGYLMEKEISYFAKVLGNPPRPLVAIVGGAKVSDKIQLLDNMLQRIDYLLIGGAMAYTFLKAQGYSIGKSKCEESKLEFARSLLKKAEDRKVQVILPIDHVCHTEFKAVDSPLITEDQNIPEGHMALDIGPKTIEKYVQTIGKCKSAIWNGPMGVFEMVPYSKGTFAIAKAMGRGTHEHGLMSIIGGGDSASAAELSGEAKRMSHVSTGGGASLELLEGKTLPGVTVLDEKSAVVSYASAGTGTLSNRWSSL
Pol iota confirm: Confirm cherry-picked inhibitors of human polymerase iota; shares compounds with Pol kappa inh-1; Pol iota primer extension, TAMRA/BHQ fluorescence; Potency, µM, most hits filed as inhibitors; 1,500 tested, 77% active; AID 720496
GALK confirm: confirmation of human galactokinase (GALK) inhibitors; Potency, µM (top dose mostly 115 µM), most hits filed as inhibitors; AID 2015; shares compounds with Pol eta inh-1; 150 tested, 70% active; purified GALK, Kinase-Glo ATP depletion luminescence
Redox cycling: redox cycling activity in phenol red-HRP assay | Phenol red-HRP H2O2 redox cycling, absorbance 600 nm | Potency, µM (top dose mostly 115 µM), most hits filed as inhibitors | 150 tested, 40% active | shares compounds with Pol eta inh-1 | AID 2035
HEK293 viability: reduces HEK-293 cell viability in GALK counter-screen; shares compounds with Pol eta inh-1; HEK-293 viability, ATP luminescence (CellTiter-Glo), 24/48 h; Potency, µM (highest dose often 46.1 µM), most hits filed as inhibitors; 170 tested, 10% active; AID 2547
Pol kappa inh-2: Pol kappa (human) inhibition, cherry-pick confirmation. Potency, µM, actives largely listed as inhibitors. purified Pol-kappa, fluorescent strand-displacement substrate. shares compounds with Pol eta inh-1. 920 tested, 76% active. AID 720501
Pol eta inh-2: Pol eta (human) inhibition, cherry-pick confirmation. shares compounds with Pol eta inh-1. Pol eta primer extension, TAMRA/BHQ fluorescence, 10 min. Potency, µM, most hits filed as inhibitors. 2,600 tested, 64% active
Of the large screens only hits and unclear results are named; the others gave an inactive call (follow-up assays come after a bar, where shown). Unless noted, the call rests on the fitted dose curve; in most records, active means well fitted curve in the direction sought with a large enough effect; inconclusive means small, poorly fitted or top-dose-only effect, or another doubt; inactive means no such curve, though single readings can be large; an effect the other way counts as inactive or inconclusive.

Cn1ccc(-c2ccccc2)n1	none
CC1=NOC(=O)/C1=C\c1ccc(-c2ccccc2Br)o1	Pol beta inh 22.4µM, Pol iota inh inconclusive, Pol kappa inh-1 inconclusive, PI5P4K alpha inh inconclusive, FEN1 inh 39.8µM, Pol eta inh-1 20µM | Pol iota confirm 75.2 | Pol eta inh-2 47.8
CC(=O)NS(=O)(=O)c1ccc(NC(=O)COc2ccc(C(=O)c3ccccc3)cc2)cc1	none
O=C(N=Nc1c(O)[nH]c2ccccc12)c1cc(-c2ccc(F)cc2)n[nH]1	Pol beta inh inconclusive, Pol eta inh-1 inconclusive
Cc1ccc2nc(/C(C#N)=C/c3ccc(-c4cccc(Cl)c4)o3)[nH]c2c1	Pol beta inh inconclusive, Pol iota inh 79µM, Pol kappa inh-1 50µM, Pol eta inh-1 89µM (no result: PI5P4K alpha inh) | Pol iota confirm 19 | Pol kappa inh-2 19 | Pol eta inh-2 67
CCC(=O)Nc1ccc2nc3c(=O)[nH]c(=S)[nH]c3nc2c1	Pol beta inh 39.8µM, Pol iota inh inconclusive, Pol kappa inh-1 44.7µM, PI5P4K alpha inh -66.2, FEN1 inh 50.1µM, Pol eta inh-1 17.8µM | Pol iota confirm 26.7 | Pol kappa inh-2 16.8 | Pol eta inh-2 30.1
CC[C@H](C)[C@H](NC(=O)CNC(=O)[C@@H](NC(=O)[C@@H](NC(=O)[C@H](Cc1ccc(O)cc1)NC(=O)[C@H](CC(C)C)NC(=O)[C@H](C)NC(=O)[C@H](CCC(N)=O)NC(=O)CNC(=O)[C@@H]1CCCN1C(=O)CNC(=O)[C@H](Cc1ccccc1)NC(=O)[C@H](Cc1cnc[nH]1)NC(=O)[C@@H](NC(=O)CNC(=O)[C@H](CCCNC(=N)N)NC(=O)[C@H](CCCNC(=N)N)NC(=O)[C@@H](NC(=O)[C@H](CC(N)=O)NC(=O)[C@@H](N)CS)[C@@H](C)O)[C@@H](C)CC)[C@@H](C)O)[C@@H](C)O)C(=O)O	none (no result: Pol beta inh, Pol iota inh, PI5P4K alpha inh, FEN1 inh, Pol eta inh-1)
Cc1cn2c(=O)cc(COC(=O)c3ccc(NC(=O)COc4ccccc4C)cc3)nc2s1	none (no result: PI5P4K alpha inh)
CC(C)N1CCN(c2ccncc2S(=O)(=O)N2CCN(C)CC2)CC1	none (no result: Pol beta inh, Pol iota inh, Pol kappa inh-1, FEN1 inh)
O=C(O)c1ccc(N2C(=O)/C(=C/c3ccc(-c4ccc([N+](=O)[O-])cc4)o3)C=C2c2ccccc2)cc1	Pol beta inh 10µM, Pol iota inh inconclusive, Pol kappa inh-1 inconclusive, PI5P4K alpha inh -94.1, FEN1 inh inconclusive, Pol eta inh-1 3.55µM | Pol iota confirm 8.44 | Pol eta inh-2 7.57
O=C(COC(=O)/C=C/c1cccc(F)c1)Nc1ncccn1	Pol iota inh 50µM, Pol kappa inh-1 inconclusive, Pol eta inh-1 28µM | Pol iota confirm 42 | Pol eta inh-2 48
O=C(CCN1C(=O)/C(=C\C=C\c2ccccc2)SC1=S)Nc1cccc(C(=O)O)c1	Pol beta inh 50µM, Pol kappa inh-1 79µM, PI5P4K alpha inh inconclusive, Pol eta inh-1 22µM | Pol iota confirm 75 | Pol eta inh-2 54
CC1(C)CC(=O)C2=C(C1)NC(Nc1nc3ccccc3o1)=NC2c1cccnc1 (stereo unspecified)	none (no result: Pol beta inh, PI5P4K alpha inh, Pol eta inh-1) | HEK293 viability inactive
O=C(Cn1ncc2c3ccccc3n(Cc3ccccc3)c2c1=O)N1CCCCCC1	none (no result: PI5P4K alpha inh)
CC(C)[C@H](NC(=O)OC(C)(C)C)c1cc(C(=O)N[C@@H](C)c2ccccc2)c(N)s1	none (no result: Pol beta inh, Pol iota inh, Pol kappa inh-1, FEN1 inh, Pol eta inh-1)
CC1(C)CC(=O)C2=C(C1)NC(Nc1nc3ccccc3o1)=NC2c1ccccc1 (stereo unspecified)	none (no result: Pol beta inh, PI5P4K alpha inh, Pol eta inh-1) | HEK293 viability inactive
Cc1nnc(N/N=C/c2ccc([N+](=O)[O-])cc2)n1N	Pol iota inh inconclusive
O=C1NN(c2ccc(Cl)c(Cl)c2)C(=O)/C1=C/c1ccc(-c2ccccc2C(=O)O)o1	Pol beta inh 31.6µM, Pol iota inh 5.01µM, Pol kappa inh-1 39.8µM, PI5P4K alpha inh -58.3, FEN1 inh inconclusive, Pol eta inh-1 20µM | Pol iota confirm 18.9 | Pol kappa inh-2 16.8 | Pol eta inh-2 30.1
Cc1ccc(S(=O)(=O)N2CCCCC2)cc1C(=O)Nc1ccc(S(=O)(=O)Nc2ncccn2)cc1	Pol beta inh inconclusive, Pol iota inh 40µM, Pol kappa inh-1 79µM, PI5P4K alpha inh inconclusive, FEN1 inh inconclusive, Pol eta inh-1 14µM | Pol iota confirm 42 | Pol eta inh-2 30
O=C1C=C(O)c2[nH]c(=O)ccc2C1=O	Pol iota inh 18µM, Pol kappa inh-1 inconclusive, PI5P4K alpha inh -57, FEN1 inh inconclusive, Pol eta inh-1 18µM (no result: Pol beta inh) | Pol iota confirm 53 | Pol kappa inh-2 24 | Pol eta inh-2 48
CC1CCN(CCc2nc3cc(NC(=O)COc4ccc(Cl)cc4)ccc3n2C)CC1	none
O=C(Cc1csc(N2CCOCC2)n1)N/N=C/c1ccc(O)c(O)c1O	Pol beta inh inconclusive, Pol iota inh inconclusive, Pol kappa inh-1 inconclusive, PI5P4K alpha inh -60, FEN1 inh inconclusive, Pol eta inh-1 inconclusive | Pol iota confirm 15 | Pol eta inh-2 43
COc1ccc(NC(=S)N(CCCN2CCOCC2)C(C)c2cc3cccc(OC)c3o2)cc1 (stereo unspecified)	none
CC1=C(CC(=O)NCC(=O)NCC(=O)O)c2cc(F)ccc2/C1=C/c1ccc(S(C)=O)cc1 (stereo unspecified)	none
CCc1[nH]nc(C(=O)N2CCCC(N3CCN(c4ccccc4C)CC3)C2)c1C (stereo unspecified)	none
COc1cc(/C=N/NC(=O)Cc2nnc(NC(=O)c3ccccc3)s2)ccc1O	Pol beta inh inconclusive, PI5P4K alpha inh inconclusive
COc1ccc(CCC(=O)O)c(O)c1	Pol beta inh 40µM, Pol iota inh inconclusive, Pol kappa inh-1 71µM, Pol eta inh-1 32µM | Pol iota confirm 75 | Pol eta inh-2 67
CCOC(=O)C1=C(C)N(CCCCCC(=O)O)C(=O)NC1c1ccc(Cl)cc1 (stereo unspecified)	none
Nc1ncnc2c1ncn2C1OCC(O)C1O (stereo unspecified)	none (no result: Pol beta inh, Pol iota inh, Pol kappa inh-1, FEN1 inh, Pol eta inh-1)

Assay outcomes from PubChem.
